Laboratory results from PubChem BioAssay AID493169 (National Center for Advancing Translational Sciences (NCATS), 2011).
Records with an inconclusive call do not appear. Entries that show only a call come without a potency. Active and inactive are the calls of the source. Calls come from the whole dose curve; as a rule, active = well fitted inhibition curve with a large enough effect; inconclusive = small, poorly fitted or top-dose-only effect; inactive = flat fitted curve, though single readings scatter.

Assay: CHOP2 Reporter Counterscreen Assay for Inhibitors of Ubiquitin-specific Protease USP2a;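 note: activated enterokinase alone at 50 pM in a cell-free format rather than USP2a or CHOP2; nearly all actives have a fitted effect of over 55% in size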
Details: purified enterokinase, fluorogenic substrate, 485/531 nm; series mostly up to 38.3 µM
Outline: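 Fluorescence (485/531 nm) read 10 min after adding 25nM reporter substrate to 50 pM activated EK preincubated 30 min RT with compound; Tris pH 8.0/CaCl2/CHAPS buffer. Data normalized to buffer-alone inhibition; concentration-response curves fitted.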
Potency is the fitted concentration of half-maximal effect.

Structure (SMILES) | Potency
CCOc1ccc(Cn2c(=O)sc3ccccc32)cc1OC | inactive
O=C(Nc1nc(-c2ccco2)c(-c2ccco2)s1)c1ccc(F)cc1F | 10 µM (active)
CC(C)(C)c1cc(Br)ccc1OCC(=O)Nc1ncn[nH]1 | inactive
Cc1ccc([C@@H]2CC=C(C(=O)O)[C@H](c3cccc(Cl)c3)N2S(=O)(=O)c2ccc(C)cc2)cc1 | inactive
CC(=O)C1=C(O)C(=O)N(c2nnn(C)n2)C1c1cccs1 (stereo not given) | inactive
O=C(CSCCO)Nc1cccc2ccccc12 | inactive
CNc1sc(C(=O)c2ccc(F)cc2)c(N)c1-c1nc2ccccc2s1 | inactive
O=C(Cc1cc(=O)[nH]c(=O)[nH]1)NCC1CCCO1 (stereo not given) | inactive
COc1ccc(S(=O)(=O)NCCSCc2ccco2)cc1OC | 10 µM (active)
COc1cccc(C(=O)NCc2ccc3[nH]c(C)cc3c2)c1 | inactive
C#CCOCCOCCOCCNc1nc(N2CCN(C(=O)CCCCCCCCCCNC(=O)[C@@H](CCC(=O)O)n3cc(CCCCCN)nn3)CC2)nc(N2CCN(C(=O)CCCCCCCCCCNC(=O)[C@H]([C@@H](C)CC)n3cc(CCCCCN)nn3)CC2)n1 | 5.01 µM (active)
CC(C)c1ccc(Nc2nnc(SCC(=O)c3nnc(-c4ccccc4)o3)s2)cc1 | 5.01 µM (active)
CCCn1c(N2CCN(Cc3cccc(C)c3)CC2)nc2c1c(=O)[nH]c(=O)n2C | inactive
O=C(O)/C=C/c1ccc(S(=O)(=O)Nc2ccccc2C(=O)Nc2ccc(F)cc2)cc1 | inactive
CC(=O)O[C@H]1[C@H](O)[C@H](Oc2c(O)c(C)c3c4c2[C@@H](C)CC[C@@H]4[C@@H](C)C[C@H]3C=C(C)C)O[C@@H](C)[C@H]1O | inactive
